The record followed here is PMC7862700, “An all-to-all approach to the identification of sequence-specific readers for epigenetic DNA modifications on cytosine”.

Experiment in all cases: DAPPL (digital affinity profiling via proximity ligation, sequencing); 10 mM Tris-HCl pH 7.5, 50 mM NaCl, 1 mM DTT, 4% glycerol, room temperature, 30 min; GST-TFs on glutathione beads, 16-mer random dsDNA library, 0.1% formaldehyde crosslink after washing; high values mean tight binding
What all share (conditions): protein: recombinant; tags: N-terminal GST; dsDNA, one strand shown

For one assay, the target named is T1, FLI1 (Homo sapiens, UniProt Q01543 1-452).
T1 sequence: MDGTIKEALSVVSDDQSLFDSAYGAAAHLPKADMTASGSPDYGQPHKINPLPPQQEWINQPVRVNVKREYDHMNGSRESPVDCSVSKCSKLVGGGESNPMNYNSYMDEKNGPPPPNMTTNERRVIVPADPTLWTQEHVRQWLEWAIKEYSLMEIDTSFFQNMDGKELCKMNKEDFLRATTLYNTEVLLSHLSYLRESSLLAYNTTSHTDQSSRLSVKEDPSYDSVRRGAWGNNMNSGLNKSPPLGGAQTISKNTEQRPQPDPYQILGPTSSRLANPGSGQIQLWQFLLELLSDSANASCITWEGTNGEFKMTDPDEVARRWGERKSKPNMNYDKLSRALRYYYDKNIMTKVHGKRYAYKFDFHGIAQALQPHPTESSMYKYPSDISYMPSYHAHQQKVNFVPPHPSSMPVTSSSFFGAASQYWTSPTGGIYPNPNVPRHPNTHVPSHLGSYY
The essentials:
(§1)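 Human transcription factors fused to GST were expressed in yeast, captured on glutathione beads, given DNA barcodes and pooled with a GST-only negative control. Pools were incubated with 200 nmole of a 16-mer random double-stranded DNA library in Tris/NaCl/DTT/glycerol buffer at room temperature for 30 min. They were then washed, crosslinked with 0.1% formaldehyde, proximity-ligated (BsaI/T4 ligase, 1 h, 37 °C), PCR-amplified and sequenced on an Illumina NextSeq500. Binding signal is each 6-mer's read frequency for a factor divided by its frequency for the GST control.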

The target in another assay is T2, ELK1 (Homo sapiens, UniProt P19419 1-428).
T2 sequence: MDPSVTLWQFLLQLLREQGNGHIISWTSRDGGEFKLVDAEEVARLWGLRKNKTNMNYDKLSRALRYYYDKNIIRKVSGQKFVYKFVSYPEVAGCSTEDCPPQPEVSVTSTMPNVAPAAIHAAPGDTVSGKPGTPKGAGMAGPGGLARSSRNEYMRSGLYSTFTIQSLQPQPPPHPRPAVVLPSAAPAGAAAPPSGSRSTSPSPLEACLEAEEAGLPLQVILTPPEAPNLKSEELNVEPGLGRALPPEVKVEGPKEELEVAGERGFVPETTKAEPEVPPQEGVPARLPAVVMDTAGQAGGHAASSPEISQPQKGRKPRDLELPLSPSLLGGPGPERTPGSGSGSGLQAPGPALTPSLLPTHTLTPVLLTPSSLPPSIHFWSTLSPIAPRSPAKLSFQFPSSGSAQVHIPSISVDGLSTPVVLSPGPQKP
A digest of the protocol: as §1

The next assay has as its target T3, GABPA (Homo sapiens, UniProt Q06546 1-454).
T3 sequence: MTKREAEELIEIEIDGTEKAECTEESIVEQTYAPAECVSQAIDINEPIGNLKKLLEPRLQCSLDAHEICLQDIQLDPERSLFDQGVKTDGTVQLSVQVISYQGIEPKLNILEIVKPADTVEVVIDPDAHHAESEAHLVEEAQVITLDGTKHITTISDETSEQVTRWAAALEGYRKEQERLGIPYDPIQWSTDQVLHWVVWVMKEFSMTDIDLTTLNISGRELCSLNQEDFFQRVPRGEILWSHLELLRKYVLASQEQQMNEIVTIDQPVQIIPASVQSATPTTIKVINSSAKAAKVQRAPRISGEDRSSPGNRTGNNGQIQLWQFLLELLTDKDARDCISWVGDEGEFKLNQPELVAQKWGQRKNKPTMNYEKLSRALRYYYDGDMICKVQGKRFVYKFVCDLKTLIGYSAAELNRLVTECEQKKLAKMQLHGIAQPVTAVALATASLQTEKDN
The essentials: as §1

In a further assay the target is T4, ERG (Homo sapiens, UniProt P11308 1-479).
T4 sequence: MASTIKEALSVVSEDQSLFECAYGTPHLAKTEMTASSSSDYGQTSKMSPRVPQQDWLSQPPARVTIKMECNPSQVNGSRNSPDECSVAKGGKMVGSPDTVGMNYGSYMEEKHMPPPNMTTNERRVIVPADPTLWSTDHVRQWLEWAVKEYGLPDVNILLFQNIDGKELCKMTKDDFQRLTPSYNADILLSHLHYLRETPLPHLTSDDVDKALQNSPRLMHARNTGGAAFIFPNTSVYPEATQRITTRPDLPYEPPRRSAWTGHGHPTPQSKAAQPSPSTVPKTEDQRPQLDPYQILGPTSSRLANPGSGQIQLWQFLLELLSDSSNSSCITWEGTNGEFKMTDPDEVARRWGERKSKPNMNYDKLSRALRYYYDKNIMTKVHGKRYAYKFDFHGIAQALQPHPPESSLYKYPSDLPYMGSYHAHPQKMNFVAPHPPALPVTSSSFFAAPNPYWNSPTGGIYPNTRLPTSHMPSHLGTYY
A digest of the protocol: as §1

The target in the next assay is ELF1 (Homo sapiens, UniProt P32519 1-619). A digest of the protocol: as §1
Chain of ELF1 (P32519 whole entry): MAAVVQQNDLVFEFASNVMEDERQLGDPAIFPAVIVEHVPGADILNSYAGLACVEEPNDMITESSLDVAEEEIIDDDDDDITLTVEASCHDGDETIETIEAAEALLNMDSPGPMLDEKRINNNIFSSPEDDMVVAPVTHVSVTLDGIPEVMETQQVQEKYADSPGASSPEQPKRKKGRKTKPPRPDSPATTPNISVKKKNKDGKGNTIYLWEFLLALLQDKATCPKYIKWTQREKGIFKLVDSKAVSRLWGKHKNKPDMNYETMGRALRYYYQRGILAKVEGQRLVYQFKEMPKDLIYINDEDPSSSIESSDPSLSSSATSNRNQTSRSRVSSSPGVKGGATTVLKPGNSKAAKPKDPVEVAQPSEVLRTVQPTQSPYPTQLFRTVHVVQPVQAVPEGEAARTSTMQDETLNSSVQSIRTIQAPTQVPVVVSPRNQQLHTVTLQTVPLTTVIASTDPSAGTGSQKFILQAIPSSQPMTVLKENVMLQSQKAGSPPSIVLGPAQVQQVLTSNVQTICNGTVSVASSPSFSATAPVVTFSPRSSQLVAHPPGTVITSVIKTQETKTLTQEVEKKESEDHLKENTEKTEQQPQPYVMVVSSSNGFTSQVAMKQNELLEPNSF
Another assay addresses T5, EHF (Homo sapiens, UniProt Q9NZC4 1-300).
T5 sequence: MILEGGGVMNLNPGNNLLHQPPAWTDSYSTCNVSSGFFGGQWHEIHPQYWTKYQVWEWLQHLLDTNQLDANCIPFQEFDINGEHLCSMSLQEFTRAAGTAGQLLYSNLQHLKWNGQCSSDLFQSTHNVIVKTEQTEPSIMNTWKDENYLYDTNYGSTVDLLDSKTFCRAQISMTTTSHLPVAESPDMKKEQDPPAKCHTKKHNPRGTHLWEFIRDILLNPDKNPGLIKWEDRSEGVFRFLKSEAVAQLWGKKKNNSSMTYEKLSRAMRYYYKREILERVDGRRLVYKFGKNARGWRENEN
A digest of the protocol: as §1

The target in assay [1] is SPI1 (Homo sapiens, UniProt P17947 1-270). The essentials: as §1
For another assay, the target named is SPIB (Homo sapiens, UniProt Q01892 1-262). A digest of the protocol:
as §1

Assay [2] has as its target SPI1 (Homo sapiens, UniProt P17947 1-270). The essentials: as §1
This is another data set of the same source.

The target of another assay is T6, ELK3 (Homo sapiens, UniProt P41970 1-407).
T6 sequence: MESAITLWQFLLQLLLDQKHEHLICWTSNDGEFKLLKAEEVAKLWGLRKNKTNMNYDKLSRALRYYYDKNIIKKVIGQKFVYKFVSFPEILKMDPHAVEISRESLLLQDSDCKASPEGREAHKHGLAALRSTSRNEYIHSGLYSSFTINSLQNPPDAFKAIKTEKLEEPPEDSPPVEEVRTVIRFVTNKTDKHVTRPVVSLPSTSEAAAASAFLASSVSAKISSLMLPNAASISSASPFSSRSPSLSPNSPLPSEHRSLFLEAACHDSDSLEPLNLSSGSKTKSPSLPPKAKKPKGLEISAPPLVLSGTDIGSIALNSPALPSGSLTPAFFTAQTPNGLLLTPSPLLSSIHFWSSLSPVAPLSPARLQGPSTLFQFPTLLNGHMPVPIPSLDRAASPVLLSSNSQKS
The essentials: as §1

Chain of SPIB (Q01892 whole entry): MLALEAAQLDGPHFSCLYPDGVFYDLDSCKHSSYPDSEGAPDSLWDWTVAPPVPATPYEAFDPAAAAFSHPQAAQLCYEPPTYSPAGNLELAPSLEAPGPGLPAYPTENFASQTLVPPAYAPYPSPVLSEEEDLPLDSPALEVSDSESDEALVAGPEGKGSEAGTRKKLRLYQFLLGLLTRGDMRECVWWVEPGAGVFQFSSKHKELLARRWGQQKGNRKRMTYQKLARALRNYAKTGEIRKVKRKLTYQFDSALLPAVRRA

Regarding CGAAAG, the binding signal is 1.15 fold enrichment (6-mer frequency, TF over GST control) with FLI1; 1.13 fold enrichment (6-mer frequency, TF over GST control) with ELK1; 1.08 fold enrichment (6-mer frequency, TF over GST control) in the assay with GABPA; 1.04 fold enrichment (6-mer frequency, TF over GST control) in the assay with ERG; 1.09 fold enrichment (6-mer frequency, TF over GST control) with ELF1; 1.01 fold enrichment (6-mer frequency, TF over GST control) in the assay with EHF. In addition, the binding signal is 1.16 fold enrichment (6-mer frequency, TF over GST control) with SPI1 [1] and 1.06 fold enrichment (6-mer frequency, TF over GST control) with SPIB.

For the sequence GATTTG, the binding signal with FLI1 is 1.24 fold enrichment (6-mer frequency, TF over GST control); with ELK1, 1.16 fold enrichment (6-mer frequency, TF over GST control); with GABPA, 1.22 fold enrichment (6-mer frequency, TF over GST control); with ERG, 1.11 fold enrichment (6-mer frequency, TF over GST control); with ELF1, 1.12 fold enrichment (6-mer frequency, TF over GST control); with EHF it was 1.11 fold enrichment (6-mer frequency, TF over GST control). Moreover, the binding signal was 1.08 fold enrichment (6-mer frequency, TF over GST control) in the assay with SPI1 [1] and 1.12 fold enrichment (6-mer frequency, TF over GST control) in the assay with SPIB.

On to ATAGCT, for which the binding signal with FLI1 is 1.13 fold enrichment (6-mer frequency, TF over GST control); with ELK1, 1.08 fold enrichment (6-mer frequency, TF over GST control); with GABPA, 1.2 fold enrichment (6-mer frequency, TF over GST control); with ERG, 1.07 fold enrichment (6-mer frequency, TF over GST control); with ELF1, 1.19 fold enrichment (6-mer frequency, TF over GST control); with EHF it was 1.25 fold enrichment (6-mer frequency, TF over GST control). Also, the binding signal with SPI1 [1] was 1.17 fold enrichment (6-mer frequency, TF over GST control); with SPIB it was 1.09 fold enrichment (6-mer frequency, TF over GST control).

Regarding CGGAAG, the binding signal with FLI1 is 2.85 fold enrichment (6-mer frequency, TF over GST control); with ELK1, 3.3 fold enrichment (6-mer frequency, TF over GST control); in the assay with GABPA, 2.61 fold enrichment (6-mer frequency, TF over GST control); in the assay with ERG, 3.44 fold enrichment (6-mer frequency, TF over GST control); with ELF1 it was 2.8 fold enrichment (6-mer frequency, TF over GST control); with EHF, 3.07 fold enrichment (6-mer frequency, TF over GST control). The binding signal with SPI1 [2] is 3.49 fold enrichment (6-mer frequency, TF over GST control); with SPIB it was 3.01 fold enrichment (6-mer frequency, TF over GST control); with ELK3 it was 3.41 fold enrichment (6-mer frequency, TF over GST control).

Take GCTCGT: the binding signal with FLI1 is 1.19 fold enrichment (6-mer frequency, TF over GST control); in the assay with ELK1 it was 1.16 fold enrichment (6-mer frequency, TF over GST control); in the assay with GABPA, 1.26 fold enrichment (6-mer frequency, TF over GST control); in the assay with ERG it was 1.12 fold enrichment (6-mer frequency, TF over GST control); in the assay with ELF1 it was 1.15 fold enrichment (6-mer frequency, TF over GST control); in the assay with EHF it was 1.14 fold enrichment (6-mer frequency, TF over GST control). Besides, the binding signal with SPI1 [1] was 1.12 fold enrichment (6-mer frequency, TF over GST control); with SPIB, 1.16 fold enrichment (6-mer frequency, TF over GST control).

Take GAAAAG: the binding signal with FLI1 is 1.05 fold enrichment (6-mer frequency, TF over GST control); in the assay with ELK1, 1.01 fold enrichment (6-mer frequency, TF over GST control); in the assay with GABPA it was 1.07 fold enrichment (6-mer frequency, TF over GST control); with ERG, 1.06 fold enrichment (6-mer frequency, TF over GST control); with ELF1, 1.04 fold enrichment (6-mer frequency, TF over GST control); in the assay with EHF it was 1.11 fold enrichment (6-mer frequency, TF over GST control). Also, the binding signal was 1.3 fold enrichment (6-mer frequency, TF over GST control) with SPI1 [1] and 1.14 fold enrichment (6-mer frequency, TF over GST control) with SPIB.

For TAGATT, the binding signal was 1.17 fold enrichment (6-mer frequency, TF over GST control) with FLI1; 1.2 fold enrichment (6-mer frequency, TF over GST control) with ELK1; 1.18 fold enrichment (6-mer frequency, TF over GST control) in the assay with GABPA; 1.2 fold enrichment (6-mer frequency, TF over GST control) in the assay with ERG; 1.17 fold enrichment (6-mer frequency, TF over GST control) with ELF1; 1.24 fold enrichment (6-mer frequency, TF over GST control) with EHF. For the same sequence, the binding signal in the assay with SPI1 [1] is 1.16 fold enrichment (6-mer frequency, TF over GST control); with SPIB, 1.24 fold enrichment (6-mer frequency, TF over GST control).

In the case of GGTAAT, the binding signal with FLI1 was 1.15 fold enrichment (6-mer frequency, TF over GST control); with ELK1 it was 1.1 fold enrichment (6-mer frequency, TF over GST control); with GABPA it was 1.22 fold enrichment (6-mer frequency, TF over GST control); in the assay with ERG, 1.08 fold enrichment (6-mer frequency, TF over GST control); with ELF1, 1.17 fold enrichment (6-mer frequency, TF over GST control); with EHF, 1.2 fold enrichment (6-mer frequency, TF over GST control). The binding signal in the assay with SPI1 [1] was 1.04 fold enrichment (6-mer frequency, TF over GST control); with SPIB, 1.11 fold enrichment (6-mer frequency, TF over GST control).
